Test results as given in PubChem BioAssay (EPA / NIEHS).
Active and inactive are the calls of the source. The calls were made as follows: active = hit-call score of the fitted dose curve at least 0.9, where 1 is the maximum; inactive = score below 0.9.

Legend:
Conditions in all cases: mRNA level, 48 h; actives raise or lower the signal
[1] = read-out: Cyclin D1 (CCND1), CCND1 (gene 595); experiment: LTEA_HepaRG_CCND1: Life Technologies and Expression Analysis (LTEA) Assay for Cyclin D1 (CCND1) using HepaRG (AID 2283451);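 as to AC50: TaqMan qRT-PCR transcript level normalised to ACTB GAPDH and POLR2A housekeeping genes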
Procedure, shortened: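 HepaRG plated 48 h, medium switched to serum-free induction medium, chemicals added in duplicate (top 100 uM, half-log steps, 0.5% DMSO) for 48 h, cells lysed, RNA measured by TaqMan qRT-PCR.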

[2] = read-out: catalase (CAT), CAT (gene 847); experiment: LTEA_HepaRG_CAT: Life Technologies and Expression Analysis (LTEA) Assay for catalase (CAT) using HepaRG (AID 2283452)
Procedure, shortened: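 Expression of CAT was quantified by TaqMan qRT-PCR with ACTB/GAPDH/POLR2A normalization after 48 h chemical exposure of HepaRG. Eight-point half-log series, top 100 uM, in 0.5% DMSO; gain or loss fitted against vehicle.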

[3] = read-out: flavin-containing dimethylaniline monooxygenases 3 (FMO3), FMO3 (gene 2328); experiment: LTEA_HepaRG_FMO3: Life Technologies and Expression Analysis (LTEA) Assay for flavin-containing dimethylaniline monooxygenases 3 (FMO3) using HepaRG (AID 2283453);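 as to AC50: FMO3 transcript by TaqMan qRT-PCR normalized to ACTB GAPDH and POLR2A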
Procedure, shortened: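 HepaRG, 48 h exposure, 8-pt half-log series from 100 uM, 0.5% DMSO vehicle, duplicates; FMO3 transcript by Fluidigm TaqMan qRT-PCR, housekeeping-normalized; gain/loss fit vs DMSO.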

[4] = read-out: Cytochrome P450 (CYP1A1), CYP1A1 (gene 1543); experiment: LTEA_HepaRG_CYP1A1: Life Technologies and Expression Analysis (LTEA) Assay for Cytochrome P450 (CYP1A1) using HepaRG (AID 2283454)
Procedure, shortened: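 HepaRG, 48 h post-plating switched to serum-free induction medium; 8-pt conc-response (top 100 uM, half-log, 0.5% DMSO), duplicates, 48 h. Lysis in RLT, TaqMan qRT-PCR for CYP1A1; gain or loss vs DMSO.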

[5] = read-out: CFLAR gene, CFLAR (gene 8837); experiment: LTEA_HepaRG_CFLAR: Life Technologies and Expression Analysis (LTEA) Assay for CFLAR gene using HepaRG (AID 2283455)
Procedure, shortened: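 HepaRG, 48 h exposure, 8-pt conc-response (100 uM top, half-log), 0.5% DMSO vehicle, duplicates. CFLAR expression by qRT-PCR; ACTB/GAPDH/POLR2A normalization; gain or loss fit vs DMSO baseline.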

[6] = read-out: Forkhead box O1 (FOXO1), FOXO1 (gene 2308); experiment: LTEA_HepaRG_FOXO1: Life Technologies and Expression Analysis (LTEA) Assay for Forkhead box O1 (FOXO1) using HepaRG (AID 2283456)
Procedure, shortened: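 Readout is FOXO1 transcript level by multiplexed qRT-PCR against three housekeeping genes, curve-fitted in both directions relative to 0.5% DMSO vehicle. Human HepaRG cultures received chemicals for 48 h, up to 100 uM in half-log steps.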

[7] = read-out: growth arrest and DNA damage 45 (GADD45A), GADD45A (gene 1647); experiment: LTEA_HepaRG_GADD45A: Life Technologies and Expression Analysis (LTEA) Assay for growth arrest and DNA damage 45 (GADD45A) using HepaRG (AID 2283458)
Procedure, shortened: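 Differentiated HepaRG cells were exposed in duplicate for 48 h in serum-free induction medium to 8-point half-log concentrations up to 100 uM in 0.5% DMSO. GADD45A mRNA was measured by TaqMan qRT-PCR, normalized to ACTB, GAPDH and POLR2A, with bidirectional fitting versus DMSO.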

[8] = read-out: ABC Transporter (ABCB1), ABCB1 (gene 5243); experiment: LTEA_HepaRG_ABCB1: Life Technologies and Expression Analysis (LTEA) Assay for ABC Transporter (ABCB1) using HepaRG (AID 2283460)
Procedure, shortened: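 Expression of ABCB1 was quantified by qRT-PCR against three housekeeping genes after human HepaRG cultures received test chemicals for 48 hours. Concentrations spanned eight half-log steps topping at 100 uM in 0.5% DMSO; gain or loss of signal was fitted relative to vehicle.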

[9] = read-out: growth arrest and DNA damage 45 (GADD45B), GADD45B (gene 4616); experiment: LTEA_HepaRG_GADD45B: Life Technologies and Expression Analysis (LTEA) Assay for growth arrest and DNA damage 45 (GADD45B) using HepaRG (AID 2283461)
Procedure, shortened: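 HepaRG, ~100,000 cells/well, 48 h plating; serum-free induction medium; cpd 100 uM top, half-log x8, 0.5% DMSO, duplicate, 48 h; lysis in RLT, RNA isolation, qRT-PCR; norm ACTB/GAPDH/POLR2A; bidirectional fit vs DMSO.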

[10] = read-out: ABC Transporter (ABCC3), ABCC3 (gene 8714); experiment: LTEA_HepaRG_ABCC3: Life Technologies and Expression Analysis (LTEA) Assay for ABC Transporter (ABCC3) using HepaRG (AID 2283462)
Procedure, shortened: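 Human HepaRG, 48 h dosing, 8-pt half-log series from 100 uM, 0.5% DMSO vehicle, duplicates. ABCC3 mRNA by TaqMan qRT-PCR, housekeeping-normalized; bidirectional curve fit vs DMSO.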

[11] = read-out: ABC Transporter (ABCB11), ABCB11 (gene 8647); experiment: LTEA_HepaRG_ABCB11: Life Technologies and Expression Analysis (LTEA) Assay for ABC Transporter (ABCB11) using HepaRG (AID 2283463)
Procedure, shortened: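 ABCB11 transcript levels are read by Fluidigm TaqMan qRT-PCR after 48 h chemical treatment of human HepaRG cells. Concentrations span 100 uM downward in half-log steps with 0.5% DMSO; gain or loss is fitted against DMSO controls.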

[12] = read-out: ABC Transporter (ABCC2), ABCC2 (gene 1244); experiment: LTEA_HepaRG_ABCC2: Life Technologies and Expression Analysis (LTEA) Assay for ABC Transporter (ABCC2) using HepaRG (AID 2283464)
Procedure, shortened: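 HepaRG, 48 h post-plating; serum-free induction medium; cpd 8-pt, 100 uM top, half-log, 0.5% DMSO, duplicate, 48 h. Readout: ABCC2 mRNA by qRT-PCR, norm. ACTB/GAPDH/POLR2A. Bidirectional fit vs DMSO baseline.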

[13] = read-out: Broad substrate specificity ATP-binding cassette transporter ABCG2 (Homo sapiens) (UniProt Q9UNQ0); experiment: LTEA_HepaRG_ABCG2: Life Technologies and Expression Analysis (LTEA) Assay for ABC Transporter (ABCG2) using HepaRG (AID 2283465)
Procedure, shortened: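 Read-out is ABCG2 mRNA induction or loss quantified by qRT-PCR after 48 h chemical treatment of human HepaRG cells, normalized to three housekeeping genes. Concentrations reached 100 uM top in half-log steps; fitting was bidirectional against 0.5% DMSO.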

[14] = read-out: ATP-citrate lyase (ACLY), ACLY (gene 47); experiment: LTEA_HepaRG_ACLY: Life Technologies and Expression Analysis (LTEA) Assay for ATP-citrate lyase (ACLY) using HepaRG (AID 2283466)
Procedure, shortened: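 HepaRG, 48 h exposure, 8-pt half-log dilutions (top 100 uM), 0.5% DMSO. Readout: ACLY mRNA, TaqMan qRT-PCR, housekeeping-normalized (ACTB/GAPDH/POLR2A). Bidirectional curve fit vs DMSO.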

[15] = read-out: Peroxisomal acyl-coenzyme A oxidase 1 (ACOX1) gene, ACOX1 (gene 51); experiment: LTEA_HepaRG_ACOX1: Life Technologies and Expression Analysis (LTEA) Assay for Peroxisomal acyl-coenzyme A oxidase 1 (ACOX1) gene using HepaRG (AID 2283467)
Procedure, shortened: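 Measured by qRT-PCR against three housekeeping genes: ACOX1 transcript change in human HepaRG cells after 48 h dosing. Concentrations ran up to 100 uM in half-log steps. Curves were fitted bidirectionally relative to 0.5% DMSO.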

[16] = read-out: Alkaline Phosphatase, Placental (ALPP) gene, ALPP (gene 250); experiment: LTEA_HepaRG_ALPP: Life Technologies and Expression Analysis (LTEA) Assay for Alkaline Phosphatase, Placental (ALPP) gene using HepaRG (AID 2283468)
Procedure, shortened: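 HepaRG, 48 h plating then 48 h dosing, serum-free induction medium, 0.5% DMSO. 8 conc, half-log, max 100 uM, duplicates. Endpoint: ALPP transcript by qRT-PCR, housekeeping-normalized; gain or loss fitted vs DMSO.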

[17] = read-out: Bcl-2 (BAD) gene, BAD (gene 572); experiment: LTEA_HepaRG_BAD: Life Technologies and Expression Analysis (LTEA) Assay for Bcl-2 (BAD) gene using HepaRG (AID 2283469)
Procedure, shortened: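 BAD transcript change, measured by qRT-PCR against three housekeeping genes and fitted in both directions relative to 0.5% DMSO, after 48 h chemical treatment of human HepaRG liver cells at concentrations up to 100 uM.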

[18] = read-out: Bcl-2 (BAX) gene, BAX (gene 581); experiment: LTEA_HepaRG_BAX: Life Technologies and Expression Analysis (LTEA) Assay for Bcl-2 (BAX) gene using HepaRG (AID 2283470)
Procedure, shortened: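 Differentiated human HepaRG cells, plated 48 h then switched to serum-free induction medium, were exposed 48 h to 8 half-log concentrations up to 100 uM in 0.5% DMSO; BAX mRNA measured by qRT-PCR, normalized to ACTB, GAPDH, POLR2A.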

[19] = read-out: Forkhead box O3 (FOXO3), FOXO3 (gene 2309); experiment: LTEA_HepaRG_FOXO3: Life Technologies and Expression Analysis (LTEA) Assay for Forkhead box O3 (FOXO3) using HepaRG (AID 2283459)
Procedure, shortened: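 HepaRG, 48 h post-dose; 8 conc., half-log from 100 uM, 0.5% DMSO, duplicates; serum-free induction medium. Readout: FOXO3 mRNA, TaqMan qRT-PCR, housekeeping-normalized. Bidirectional curve fit vs DMSO baseline.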

Measured: AC50

Chain of Broad substrate specificity ATP-binding cassette transporter ABCG2 (Homo sapiens) (Q9UNQ0 whole entry, looked up): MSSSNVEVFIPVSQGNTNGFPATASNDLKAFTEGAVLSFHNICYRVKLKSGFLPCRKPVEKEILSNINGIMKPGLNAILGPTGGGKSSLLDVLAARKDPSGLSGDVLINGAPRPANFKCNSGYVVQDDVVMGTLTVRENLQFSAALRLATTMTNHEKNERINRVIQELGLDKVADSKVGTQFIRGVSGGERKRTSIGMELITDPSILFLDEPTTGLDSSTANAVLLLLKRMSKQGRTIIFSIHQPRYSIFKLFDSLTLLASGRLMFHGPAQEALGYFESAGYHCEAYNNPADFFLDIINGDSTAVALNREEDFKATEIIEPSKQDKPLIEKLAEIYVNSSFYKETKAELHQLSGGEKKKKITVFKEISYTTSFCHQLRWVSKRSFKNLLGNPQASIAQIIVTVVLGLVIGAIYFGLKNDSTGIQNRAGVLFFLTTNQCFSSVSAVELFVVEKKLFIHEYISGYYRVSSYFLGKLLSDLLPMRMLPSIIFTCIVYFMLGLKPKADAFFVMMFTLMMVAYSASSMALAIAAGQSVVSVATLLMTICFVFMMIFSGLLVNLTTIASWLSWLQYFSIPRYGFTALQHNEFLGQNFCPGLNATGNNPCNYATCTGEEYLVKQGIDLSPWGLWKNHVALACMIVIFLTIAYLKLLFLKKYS

N#Cc1c[nH]cc1-c1cccc2c1OC(F)(F)O2
active: [1] 50 µM | [2] 74.9 µM | [3] 71.8 µM | [4] 77.2 µM | [5] 14.7 µM | [9] 27.1 µM | [11] 44.8 µM | [13] 50 µM | [16] 10 µM | [18] 23.3 µM
inactive: [6] | [7] | [8] | [10] | [12] | [14] | [15] | [17]

CC(C)=CC1C(C(=O)OCc2coc(Cc3ccccc3)c2)C1(C)C (stereo not drawn)
active: [4] 60.8 µM | [8] 29.3 µM | [11] 50 µM | [12] 50 µM
not listed: [7] | [10]
inactive: all other assays above

CNC(=O)N(C)c1nnc(C(C)(C)C)s1
active: [4] 42.9 µM
not listed: [10]
inactive: all other assays above
